Results taken from article PMC7862700, “An all-to-all approach to the identification of sequence-specific readers for epigenetic DNA modifications on cytosine”.

Key:
Assay in all cases: DAPPL (digital affinity profiling via proximity ligation, sequencing); 10 mM Tris-HCl pH 7.5, 50 mM NaCl, 1 mM DTT, 4% glycerol, room temperature, 30 min; GST-TFs on glutathione beads, 16-mer random dsDNA library, 0.1% formaldehyde crosslink after washing; high values mean tight binding
FEV = target: T1, FEV (Homo sapiens, UniProt Q99581 1-238); details: protein: recombinant; tags: N-terminal GST; dsDNA, one strand shown
T1 sequence: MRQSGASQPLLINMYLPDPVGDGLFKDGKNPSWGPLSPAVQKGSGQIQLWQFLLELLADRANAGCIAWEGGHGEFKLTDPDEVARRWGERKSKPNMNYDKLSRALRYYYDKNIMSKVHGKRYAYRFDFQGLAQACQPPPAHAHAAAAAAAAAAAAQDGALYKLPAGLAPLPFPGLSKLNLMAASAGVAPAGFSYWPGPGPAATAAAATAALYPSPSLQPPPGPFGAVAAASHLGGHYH
Method in brief: (§1)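 Beads coated with glutathione captured GST-fused human transcription factors that had been expressed in yeast, and the factors were then given DNA barcodes and pooled with a tag-only sample. The pools were incubated with 200 nmole of a random double-stranded 16-mer DNA library in Tris/NaCl/DTT/glycerol buffer for 30 min at room temperature, washed, crosslinked with 0.1% formaldehyde and proximity-ligated with BsaI/T4 ligase at 37 °C for 1 h. PCR amplification and Illumina NextSeq500 sequencing came last. Binding signal is each hexamer's read frequency for a factor divided by its frequency for the tag-only sample.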

ETV5 = ETV5 (Homo sapiens, UniProt P41161 1-510); details: protein: recombinant; tags: N-terminal GST; dsDNA, one strand shown
Sequence of ETV5 (P41161 whole entry): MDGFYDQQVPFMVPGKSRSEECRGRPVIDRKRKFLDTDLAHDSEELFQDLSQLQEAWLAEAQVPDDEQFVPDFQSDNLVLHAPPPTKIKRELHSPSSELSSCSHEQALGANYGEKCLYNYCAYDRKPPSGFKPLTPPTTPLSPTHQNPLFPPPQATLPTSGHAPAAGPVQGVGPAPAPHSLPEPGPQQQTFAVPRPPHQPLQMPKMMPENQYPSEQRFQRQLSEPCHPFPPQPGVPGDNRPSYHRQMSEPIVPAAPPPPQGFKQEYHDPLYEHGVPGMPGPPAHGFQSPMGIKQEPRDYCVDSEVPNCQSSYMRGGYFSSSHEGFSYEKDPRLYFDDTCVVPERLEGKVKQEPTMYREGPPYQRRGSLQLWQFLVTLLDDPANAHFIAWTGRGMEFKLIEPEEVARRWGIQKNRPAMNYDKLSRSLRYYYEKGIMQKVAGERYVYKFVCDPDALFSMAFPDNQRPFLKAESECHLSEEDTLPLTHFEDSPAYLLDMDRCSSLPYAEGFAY
Method in brief: as §1

HSF1 = HSF1 (Homo sapiens, UniProt Q00613 1-529); details: protein: recombinant; tags: N-terminal GST; chain copies: 3; dsDNA, one strand shown
Sequence of HSF1 (Q00613 whole entry): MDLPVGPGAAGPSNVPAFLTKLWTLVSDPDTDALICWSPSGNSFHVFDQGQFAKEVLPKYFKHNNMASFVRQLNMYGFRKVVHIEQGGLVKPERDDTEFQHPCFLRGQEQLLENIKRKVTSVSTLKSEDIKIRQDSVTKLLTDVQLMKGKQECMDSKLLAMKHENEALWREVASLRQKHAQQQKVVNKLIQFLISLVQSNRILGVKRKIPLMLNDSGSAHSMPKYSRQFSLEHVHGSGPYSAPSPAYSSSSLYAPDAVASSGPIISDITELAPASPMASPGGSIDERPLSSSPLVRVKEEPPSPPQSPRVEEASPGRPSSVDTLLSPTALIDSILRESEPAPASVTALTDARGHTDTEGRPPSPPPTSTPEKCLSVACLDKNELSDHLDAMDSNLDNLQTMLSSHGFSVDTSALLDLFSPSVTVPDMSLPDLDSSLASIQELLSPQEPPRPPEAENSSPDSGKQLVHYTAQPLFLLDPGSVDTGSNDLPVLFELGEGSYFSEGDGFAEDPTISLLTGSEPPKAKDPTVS
Method in brief: as §1

SPIC = target: T2, SPIC (Homo sapiens, UniProt Q8N5J4 1-248); details: protein: recombinant; tags: N-terminal GST; dsDNA, one strand shown
T2 sequence: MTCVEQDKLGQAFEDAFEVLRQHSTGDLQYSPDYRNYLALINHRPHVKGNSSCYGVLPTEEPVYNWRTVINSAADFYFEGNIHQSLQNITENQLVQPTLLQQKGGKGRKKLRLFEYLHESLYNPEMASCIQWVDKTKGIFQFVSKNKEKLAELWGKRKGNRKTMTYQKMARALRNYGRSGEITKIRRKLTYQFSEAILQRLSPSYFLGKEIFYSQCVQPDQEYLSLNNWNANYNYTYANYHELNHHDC
Method in brief: as §1

ELF4 = ELF4 (Homo sapiens, UniProt Q99607 1-663); details: protein: recombinant; tags: N-terminal GST; dsDNA, one strand shown
Sequence of ELF4 (Q99607 whole entry): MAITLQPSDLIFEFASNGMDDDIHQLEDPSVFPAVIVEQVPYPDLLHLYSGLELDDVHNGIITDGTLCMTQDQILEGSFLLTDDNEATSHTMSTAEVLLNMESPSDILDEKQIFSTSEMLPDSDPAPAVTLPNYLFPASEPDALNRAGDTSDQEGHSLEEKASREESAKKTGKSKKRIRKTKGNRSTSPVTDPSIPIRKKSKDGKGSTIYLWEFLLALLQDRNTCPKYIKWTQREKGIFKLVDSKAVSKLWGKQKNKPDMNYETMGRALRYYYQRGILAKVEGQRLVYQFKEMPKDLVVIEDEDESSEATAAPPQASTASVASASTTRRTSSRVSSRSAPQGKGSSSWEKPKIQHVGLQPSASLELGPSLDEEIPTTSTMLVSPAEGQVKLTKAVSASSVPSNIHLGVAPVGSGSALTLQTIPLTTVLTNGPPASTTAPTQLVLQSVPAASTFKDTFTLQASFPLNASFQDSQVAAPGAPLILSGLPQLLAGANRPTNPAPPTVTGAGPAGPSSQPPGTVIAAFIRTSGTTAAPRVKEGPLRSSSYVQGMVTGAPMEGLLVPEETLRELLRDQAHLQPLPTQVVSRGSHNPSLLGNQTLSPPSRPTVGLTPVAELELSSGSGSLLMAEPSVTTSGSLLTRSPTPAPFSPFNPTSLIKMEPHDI
Method in brief: as §1

ELK4 = target: T3, ELK4 (Homo sapiens, UniProt P28324-2 1-405); details: protein: recombinant; tags: N-terminal GST; dsDNA, one strand shown
T3 sequence: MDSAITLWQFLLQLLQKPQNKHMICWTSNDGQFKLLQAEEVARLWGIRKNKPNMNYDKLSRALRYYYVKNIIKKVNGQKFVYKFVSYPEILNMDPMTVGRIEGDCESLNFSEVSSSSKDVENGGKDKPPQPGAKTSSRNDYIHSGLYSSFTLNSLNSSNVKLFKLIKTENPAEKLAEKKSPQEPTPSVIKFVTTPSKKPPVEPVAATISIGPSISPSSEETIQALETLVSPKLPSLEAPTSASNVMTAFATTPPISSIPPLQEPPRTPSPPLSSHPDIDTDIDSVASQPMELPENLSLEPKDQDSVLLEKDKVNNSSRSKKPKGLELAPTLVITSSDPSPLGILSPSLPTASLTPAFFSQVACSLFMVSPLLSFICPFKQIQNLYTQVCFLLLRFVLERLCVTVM
Method in brief: as §1

ETV2 = target: T4, ETV2 (Homo sapiens, UniProt O00321 1-342); details: protein: recombinant; tags: N-terminal GST; dsDNA, one strand shown
T4 sequence: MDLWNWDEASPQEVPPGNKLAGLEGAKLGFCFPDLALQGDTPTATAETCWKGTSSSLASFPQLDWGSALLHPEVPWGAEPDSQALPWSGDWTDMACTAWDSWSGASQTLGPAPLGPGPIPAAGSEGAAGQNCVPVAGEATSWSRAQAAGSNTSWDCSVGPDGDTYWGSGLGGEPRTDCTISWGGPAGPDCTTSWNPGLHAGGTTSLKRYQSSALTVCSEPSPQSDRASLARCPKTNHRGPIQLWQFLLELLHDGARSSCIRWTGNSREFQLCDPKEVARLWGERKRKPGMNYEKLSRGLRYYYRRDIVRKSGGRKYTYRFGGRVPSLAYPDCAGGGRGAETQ
Method in brief: as §1

ELF3 = target: T5, ELF3 (Homo sapiens, UniProt P78545 1-371); details: protein: recombinant; tags: N-terminal GST; dsDNA, one strand shown
T5 sequence: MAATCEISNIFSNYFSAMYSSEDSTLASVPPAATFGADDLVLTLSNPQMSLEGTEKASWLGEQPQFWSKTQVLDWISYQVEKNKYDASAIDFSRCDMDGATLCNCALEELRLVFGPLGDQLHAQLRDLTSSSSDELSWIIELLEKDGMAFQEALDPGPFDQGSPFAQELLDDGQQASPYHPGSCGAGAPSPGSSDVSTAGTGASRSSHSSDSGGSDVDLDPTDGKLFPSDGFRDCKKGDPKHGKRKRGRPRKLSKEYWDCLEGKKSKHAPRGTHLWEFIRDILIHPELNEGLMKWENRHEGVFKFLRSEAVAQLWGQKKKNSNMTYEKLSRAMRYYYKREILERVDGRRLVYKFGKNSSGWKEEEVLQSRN
Method in brief: as §1

CRX = CRX (Homo sapiens, UniProt O43186 1-299); details: protein: recombinant; tags: N-terminal GST; dsDNA, one strand shown
Sequence of CRX (O43186 whole entry): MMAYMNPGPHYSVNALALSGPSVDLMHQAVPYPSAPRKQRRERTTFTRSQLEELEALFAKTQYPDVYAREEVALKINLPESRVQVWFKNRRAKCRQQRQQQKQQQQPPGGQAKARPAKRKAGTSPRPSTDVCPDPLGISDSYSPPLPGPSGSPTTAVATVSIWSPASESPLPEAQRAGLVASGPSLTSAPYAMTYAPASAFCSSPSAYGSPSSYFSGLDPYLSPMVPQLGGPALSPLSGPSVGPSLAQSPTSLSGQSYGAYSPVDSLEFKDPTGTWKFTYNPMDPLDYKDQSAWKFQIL
Method in brief: as §1

ETV1 = ETV1 (Homo sapiens, UniProt P50549 1-477); details: protein: recombinant; tags: N-terminal GST; dsDNA, one strand shown
Sequence of ETV1 (P50549 whole entry): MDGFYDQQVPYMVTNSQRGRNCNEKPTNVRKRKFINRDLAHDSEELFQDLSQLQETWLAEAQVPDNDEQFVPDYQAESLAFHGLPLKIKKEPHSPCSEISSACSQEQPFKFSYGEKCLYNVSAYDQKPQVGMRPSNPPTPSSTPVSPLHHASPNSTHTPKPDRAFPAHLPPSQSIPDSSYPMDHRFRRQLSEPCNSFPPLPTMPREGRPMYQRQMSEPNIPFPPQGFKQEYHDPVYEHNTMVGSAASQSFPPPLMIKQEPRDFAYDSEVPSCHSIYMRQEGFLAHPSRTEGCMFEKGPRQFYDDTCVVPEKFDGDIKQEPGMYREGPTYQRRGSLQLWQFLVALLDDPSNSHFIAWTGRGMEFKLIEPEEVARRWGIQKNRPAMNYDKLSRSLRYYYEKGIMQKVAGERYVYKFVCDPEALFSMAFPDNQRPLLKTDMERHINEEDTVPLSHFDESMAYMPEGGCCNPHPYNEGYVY
Method in brief: as §1

ERF = target: T6, ERF (Homo sapiens, UniProt P50548 1-548); details: protein: recombinant; tags: N-terminal GST; dsDNA, one strand shown
T6 sequence: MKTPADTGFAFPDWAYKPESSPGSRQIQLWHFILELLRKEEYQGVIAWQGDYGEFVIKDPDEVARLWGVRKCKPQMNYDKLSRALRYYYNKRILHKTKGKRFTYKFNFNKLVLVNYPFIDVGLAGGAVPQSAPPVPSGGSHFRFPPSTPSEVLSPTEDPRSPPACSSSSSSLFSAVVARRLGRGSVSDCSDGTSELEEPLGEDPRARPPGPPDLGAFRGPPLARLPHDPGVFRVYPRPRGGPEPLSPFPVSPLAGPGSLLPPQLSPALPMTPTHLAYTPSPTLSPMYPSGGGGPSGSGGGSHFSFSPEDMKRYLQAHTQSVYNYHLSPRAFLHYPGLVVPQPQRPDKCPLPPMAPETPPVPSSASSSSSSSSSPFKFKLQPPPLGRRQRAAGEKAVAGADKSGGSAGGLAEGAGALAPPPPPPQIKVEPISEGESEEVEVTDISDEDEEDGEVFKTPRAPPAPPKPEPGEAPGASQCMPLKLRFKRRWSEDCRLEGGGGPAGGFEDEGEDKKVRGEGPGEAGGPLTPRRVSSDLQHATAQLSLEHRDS
Method in brief: as §1

ETV3L = target: T7, ETV3L (Homo sapiens, UniProt Q6ZN32 1-361); details: protein: recombinant; tags: N-terminal GST; dsDNA, one strand shown
T7 sequence: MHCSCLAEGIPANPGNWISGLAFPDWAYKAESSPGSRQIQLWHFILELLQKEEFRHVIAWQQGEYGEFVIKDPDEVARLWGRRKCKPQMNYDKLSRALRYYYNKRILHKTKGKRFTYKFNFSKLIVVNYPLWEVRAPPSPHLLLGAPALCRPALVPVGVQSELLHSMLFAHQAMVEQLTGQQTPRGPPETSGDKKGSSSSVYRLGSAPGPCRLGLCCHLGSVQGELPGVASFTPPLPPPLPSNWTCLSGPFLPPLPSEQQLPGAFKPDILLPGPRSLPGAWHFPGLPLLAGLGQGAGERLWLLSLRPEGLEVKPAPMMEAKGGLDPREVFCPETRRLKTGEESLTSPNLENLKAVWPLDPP
Method in brief: as §1

ETS2 = target: T8, ETS2 (Homo sapiens, UniProt P15036 1-469); details: protein: recombinant; tags: N-terminal GST; dsDNA, one strand shown
T8 sequence: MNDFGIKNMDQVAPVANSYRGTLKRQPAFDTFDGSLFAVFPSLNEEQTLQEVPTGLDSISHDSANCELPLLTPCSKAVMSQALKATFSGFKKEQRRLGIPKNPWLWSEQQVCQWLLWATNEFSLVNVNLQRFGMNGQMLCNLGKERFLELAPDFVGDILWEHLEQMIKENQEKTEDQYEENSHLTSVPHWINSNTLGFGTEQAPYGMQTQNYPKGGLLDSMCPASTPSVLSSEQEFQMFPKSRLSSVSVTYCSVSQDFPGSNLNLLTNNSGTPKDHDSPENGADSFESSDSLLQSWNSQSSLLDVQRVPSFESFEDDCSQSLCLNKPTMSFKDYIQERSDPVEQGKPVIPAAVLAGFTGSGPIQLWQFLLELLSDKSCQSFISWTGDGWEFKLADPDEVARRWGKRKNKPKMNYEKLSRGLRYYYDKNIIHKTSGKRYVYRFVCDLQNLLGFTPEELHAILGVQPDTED
Method in brief: as §1

SPDEF = target: T9, SPDEF (Homo sapiens, UniProt O95238 1-335); details: protein: recombinant; tags: N-terminal GST; dsDNA, one strand shown
T9 sequence: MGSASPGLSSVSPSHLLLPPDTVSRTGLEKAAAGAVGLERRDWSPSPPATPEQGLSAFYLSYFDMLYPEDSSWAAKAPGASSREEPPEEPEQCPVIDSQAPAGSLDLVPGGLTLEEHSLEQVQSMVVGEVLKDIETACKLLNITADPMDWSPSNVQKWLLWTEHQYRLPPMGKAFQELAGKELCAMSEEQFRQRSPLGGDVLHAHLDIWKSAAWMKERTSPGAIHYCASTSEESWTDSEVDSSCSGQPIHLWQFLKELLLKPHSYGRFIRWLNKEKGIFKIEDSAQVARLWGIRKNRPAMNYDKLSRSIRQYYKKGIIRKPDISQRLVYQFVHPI
Method in brief: as §1

ETV7 = target: T10, ETV7 (Homo sapiens, UniProt Q9Y603 1-341); details: protein: recombinant; tags: N-terminal GST; dsDNA, one strand shown
T10 sequence: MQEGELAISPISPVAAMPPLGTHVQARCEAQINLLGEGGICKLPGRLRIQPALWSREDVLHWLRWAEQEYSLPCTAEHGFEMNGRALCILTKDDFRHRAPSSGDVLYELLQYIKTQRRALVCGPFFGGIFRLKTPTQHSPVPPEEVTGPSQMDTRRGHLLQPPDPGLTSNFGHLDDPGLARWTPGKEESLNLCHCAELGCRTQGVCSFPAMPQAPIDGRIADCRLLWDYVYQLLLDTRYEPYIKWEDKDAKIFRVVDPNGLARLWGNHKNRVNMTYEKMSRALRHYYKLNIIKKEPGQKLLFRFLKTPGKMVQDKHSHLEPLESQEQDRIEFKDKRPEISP
Method in brief: as §1

ELF5 = target: T11, ELF5 (Homo sapiens, UniProt Q9UKW6-2 1-255); details: protein: recombinant; tags: N-terminal GST; dsDNA, one strand shown
T11 sequence: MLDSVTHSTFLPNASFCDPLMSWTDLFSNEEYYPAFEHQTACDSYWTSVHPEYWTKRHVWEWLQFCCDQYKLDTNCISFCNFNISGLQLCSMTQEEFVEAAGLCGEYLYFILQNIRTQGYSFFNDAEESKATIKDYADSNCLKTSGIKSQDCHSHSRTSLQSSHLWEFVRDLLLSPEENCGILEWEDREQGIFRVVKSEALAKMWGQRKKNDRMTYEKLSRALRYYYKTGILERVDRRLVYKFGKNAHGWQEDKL
Method in brief: as §1

ETV3 = target: T12, ETV3 (Homo sapiens, UniProt P41162-2 1-143); details: protein: recombinant; tags: N-terminal GST; dsDNA, one strand shown
T12 sequence: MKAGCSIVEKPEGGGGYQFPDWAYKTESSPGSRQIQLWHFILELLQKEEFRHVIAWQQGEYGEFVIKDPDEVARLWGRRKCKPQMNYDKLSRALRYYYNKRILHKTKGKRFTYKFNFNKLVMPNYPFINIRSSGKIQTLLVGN
Method in brief: as §1

ETV6 = ETV6 (Homo sapiens, UniProt P41212 1-452); details: protein: recombinant; tags: N-terminal GST; dsDNA, one strand shown
Sequence of ETV6 (P41212 whole entry): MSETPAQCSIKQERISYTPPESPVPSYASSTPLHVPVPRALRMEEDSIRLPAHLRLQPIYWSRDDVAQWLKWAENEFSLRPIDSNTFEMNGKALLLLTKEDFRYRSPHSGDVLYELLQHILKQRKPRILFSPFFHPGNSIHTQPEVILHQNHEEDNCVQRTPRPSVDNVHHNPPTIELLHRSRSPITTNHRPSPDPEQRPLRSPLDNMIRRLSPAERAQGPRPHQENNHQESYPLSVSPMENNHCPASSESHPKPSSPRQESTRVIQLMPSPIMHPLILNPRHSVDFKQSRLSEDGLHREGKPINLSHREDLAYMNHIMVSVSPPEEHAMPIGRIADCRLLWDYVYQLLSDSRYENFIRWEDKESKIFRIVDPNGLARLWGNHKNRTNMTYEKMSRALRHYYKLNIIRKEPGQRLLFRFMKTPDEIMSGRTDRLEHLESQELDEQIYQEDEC
Method in brief: as §1

For TCCCGG, the binding signal (FEV) was 2.09 fold enrichment (6-mer frequency, TF over GST control), the binding signal (ETV5) was 2.27 fold enrichment (6-mer frequency, TF over GST control) and the binding signal (HSF1) was 1.37 fold enrichment (6-mer frequency, TF over GST control). For the same sequence, the binding signal (SPIC) was 2.35 fold enrichment (6-mer frequency, TF over GST control), the binding signal (ELF4) was 2 fold enrichment (6-mer frequency, TF over GST control) and the binding signal (ELK4) was 1.91 fold enrichment (6-mer frequency, TF over GST control). For the same sequence, the binding signal (ETV2) was 2 fold enrichment (6-mer frequency, TF over GST control), the binding signal (ELF3) was 2.17 fold enrichment (6-mer frequency, TF over GST control) and the binding signal (CRX) was 1.41 fold enrichment (6-mer frequency, TF over GST control). The binding signal (ETV1) was 2.21 fold enrichment (6-mer frequency, TF over GST control), the binding signal (ERF) was 1.77 fold enrichment (6-mer frequency, TF over GST control) and the binding signal (ETV3L) was 2.2 fold enrichment (6-mer frequency, TF over GST control). For the same sequence, the binding signal (ETS2) was 2.34 fold enrichment (6-mer frequency, TF over GST control), the binding signal (SPDEF) was 2.76 fold enrichment (6-mer frequency, TF over GST control) and the binding signal (ETV7) was 1.92 fold enrichment (6-mer frequency, TF over GST control). The binding signal (ELF5) was 3.07 fold enrichment (6-mer frequency, TF over GST control), the binding signal (ETV3) was 2.44 fold enrichment (6-mer frequency, TF over GST control) and the binding signal (ETV6) was 2.46 fold enrichment (6-mer frequency, TF over GST control).
